Rows were chosen to be rich in hits. Some 6.2% of all compounds tested hit in one or more screens of this group.
Lassa entry inh = qHTS for Inhibitors of binding or entry into cells for Lassa Virus; 300,000 compounds, 1.2% hits; Potency, µM (highest dose often 37.9 µM), usual class: inhibitors; Lassa virus pseudotype entry inhibition, cell reporter; calls by dose curve; tested in HEK293 cells; further: nearly all actives have a fitted effect of over 50% in size
Marburg entry inh = qHTS for inhibitors of binding or entry into cells for Marburg Virus | AID 540276, 2011 | 300,000 compounds, 1.8% hits | Marburg virus pseudotyped entry inhibition, cell reporter | Potency, µM (doses to about 37.8 µM), actives largely listed as inhibitors; calls by dose curve; tested in HEK293 cells
FMDV antiviral = High Throughput Screening for Foot and Mouth Disease Virus Antivirals; FMDV antiviral cell-based qHTS; 410,000 compounds, 1.2% hits; Potency, µM (doses to about 57.9 µM), actives largely listed as inhibitors; calls by dose curve; tested in HEK293T cells; further: read-out not given here; nearly all actives have a fitted effect of over 45% in size
HCMV antiviral = qHTS Assay for inhibitors of the human cytomegalovirus (HCMV) | HFF cells, HCMV-luciferase reporter, 72 h; hits give low values | activity change, negative = inhibition, % at 57.5 µM | 410,000 compounds, 4.5% hits | AID 1259415, 2018; in the data active means activity change below about -60%; inconclusive means no clear call, values can overlap the other calls; inactive means above about -39%
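Screen run at 2 compound doses on HFFs infected with reporter HCMV, MOI 1 PFU/cell. Luciferase activity from cell lysates at 72 h post infection gave inhibition relative to buffer-only and Salinomycin wells.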
Each line names hits and unclear results; the compound was inactive in the other large screens; ! = a repeat was not active.

Cc1nn(S(=O)(=O)c2ccccc2)c(C)c1Sc1ccc([N+](=O)[O-])cc1	Marburg entry inh inconclusive, HCMV antiviral -85.3 (no result: FMDV antiviral)
O=C1C(=C2SCCCS2)CC/C1=C\c1ccc(F)cc1	Lassa entry inh 1.1µM, Marburg entry inh 2.5µM, FMDV antiviral 5µM, HCMV antiviral -91
CC1(C(=O)NC2CCCCC2)CCC(=O)N1Cc1cccnc1 (stereo unspecified)	HCMV antiviral -81.9 (no result: Lassa entry inh, Marburg entry inh)
COc1cccc(N2CCN(C(=O)CN(c3ccc(C)cc3)S(=O)(=O)c3c(C)n[nH]c3C)CC2)c1	none (no result: Lassa entry inh, Marburg entry inh)
C1=CC2=NC34CCCCC3CC3=C(CCCC3)N4C2=CC1=NC1CCCCC1 (stereo unspecified)	FMDV antiviral 28µM (no result: Lassa entry inh, Marburg entry inh, HCMV antiviral)
CCc1ccc(S(=O)(=O)NCc2cccs2)cc1	HCMV antiviral -66
COC(=O)[C@@]1(C#N)CC(=O)N([C@@H](CO)c2ccccc2)[C@H]1c1ccccc1	none (no result: Lassa entry inh, Marburg entry inh, FMDV antiviral)
Cc1ccc(C(NC(=O)C2CCN(CCCOc3ccccc3)CC2)c2ccccn2)cc1 (stereo unspecified)	none (no result: Lassa entry inh, Marburg entry inh)
CCN(Cc1ccc(Cl)s1)C(=O)c1cccc(OCc2c(C)noc2C)c1	Lassa entry inh inconclusive, FMDV antiviral inconclusive
Fc1ccccc1-c1nc(NCc2ccccc2)c2ccccc2n1	none
COC(=O)N1CCC2(CC1)CCN(c1cccc(-c3ccccc3)c1)CC2	none (no result: Lassa entry inh, Marburg entry inh, HCMV antiviral)
Cc1cccnc1NCc1ccc(O)c2ncccc12	Lassa entry inh inconclusive, Marburg entry inh inconclusive, HCMV antiviral inconclusive
CC1CCc2nc(NC(=O)CSc3nc4ccccc4o3)sc2C1 (stereo unspecified)	Lassa entry inh inconclusive, FMDV antiviral inconclusive, HCMV antiviral -85
O=C(C1CCCCC1)N1CC(=O)N2[C@H](C1)[C@@H](c1ccc(Br)cc1)[C@@H]2CO	none (no result: Lassa entry inh, Marburg entry inh, FMDV antiviral)
CCOC(=O)c1c(S(=O)(=O)N2CCCC(C(=O)N3CCN(c4ccccc4)CC3)C2)c(C)n(C)c1C (stereo unspecified)	none (no result: Marburg entry inh)
NC(CCC(=O)NCS(=O)(=O)O)C(=O)O (stereo unspecified)	Marburg entry inh inconclusive (no result: Lassa entry inh, HCMV antiviral)
CN(/N=C/c1ccc([N+](=O)[O-])o1)c1ccccc1	HCMV antiviral -78.0
Clc1ccc(OCc2nnc(SCCN3CCCCC3)n2Cc2ccco2)cc1	Marburg entry inh 25.9µM!
Cc1ccc2c(c1)c(=O)c1ccccc1n2CCCC(=O)Nc1ccc(Cl)c(Cl)c1	none (no result: Marburg entry inh)
COC(=O)CCn1c(C)cc(C(=O)COc2ccccc2C(N)=O)c1C	Marburg entry inh inconclusive, FMDV antiviral 16µM
OCC1(Cc2cccc(C(F)(F)F)c2)CCN(Cc2cc(F)cc(F)c2)CC1	Lassa entry inh inconclusive, Marburg entry inh inconclusive, HCMV antiviral -62
Cc1nc2ccccc2c2oc(C(=O)NCc3ccccn3)cc12	FMDV antiviral inconclusive, HCMV antiviral inconclusive
O=C(CSc1nc2c(cnn2-c2ccc(F)cc2)c(=O)[nH]1)Nc1ccc(Br)cc1	Lassa entry inh inconclusive, Marburg entry inh inconclusive
COC(=O)C1=C(C)N(C)C(=NCc2cc(OC)c(OC)c(OC)c2)NC1c1cccc(Cl)c1 (stereo unspecified)	none (no result: Lassa entry inh, Marburg entry inh, FMDV antiviral)
COc1ccc(-c2csc(NC(=O)CSCC(=O)Nc3cc(C)on3)n2)c(OC)c1	none
CSc1ccccc1C(=O)NCCc1ccc(S(=O)(=O)N2CCCCC2)cc1	HCMV antiviral -102
c1ccc(CSc2nnc(-c3ccncc3)o2)cc1	Marburg entry inh inconclusive, HCMV antiviral -73.1
O=C(C[n+]1cc(-c2ccccc2)n2c1CCC2)N1c2ccccc2Sc2ccccc21	FMDV antiviral inconclusive
COc1ccc(N2C(=O)CC(c3ccccc3)C2=O)cc1 (stereo unspecified)	none
CCOCCCn1c(=N)c(C(=O)NCc2cccnc2)cc2c(=O)n3cc(C)ccc3nc21	HCMV antiviral -67
Cc1ccc(C)c(CN2C[C@H](Sc3ccccn3)C[C@H]2C(=O)Nc2ccc3sc(C)nc3c2)c1	none (no result: Lassa entry inh, Marburg entry inh, HCMV antiviral)
CC(=O)Oc1ccc(C(=O)Nc2cccc(-c3nnc(-c4ccco4)o3)c2)cc1	Lassa entry inh inconclusive, Marburg entry inh 11µM
Cc1cccc(CN2C(=O)N(c3ccc(C(C)C)cc3)S(=O)(=O)c3ccccc32)c1	Lassa entry inh inconclusive, HCMV antiviral -69 (no result: Marburg entry inh)
COc1ccc(NS(=O)(=O)c2ccc3c(c2)OCCO3)cc1OC	Marburg entry inh inconclusive, HCMV antiviral -74.9
C=C(C)CNC(=O)c1ccc2nc(Cc3ccc(OC)cc3)oc2c1	Lassa entry inh 6.3µM
CCCCC(=O)NC(c1ccc(C(C)C)cc1)c1ccc2cccnc2c1O (stereo unspecified)	HCMV antiviral -103 (no result: Lassa entry inh, Marburg entry inh)
Cc1nn(-c2ccccc2)c(Cl)c1C(=O)Nc1nnc(C2CCCCC2)s1	Lassa entry inh inconclusive, Marburg entry inh inconclusive
Cc1ccccc1Cn1c2ccccc2c2cnn(CC(=O)NC(C)CCc3ccccc3)c(=O)c21 (stereo unspecified)	Lassa entry inh inconclusive, HCMV antiviral -75.2
COc1ccc(NC(=O)c2oc3ccc(S(=O)(=O)N4CCCCC4)cc3c2C)cc1	Lassa entry inh inconclusive, FMDV antiviral 18µM (no result: Marburg entry inh)
C[C@@H]1CCN=C(N)S1	Marburg entry inh inconclusive (no result: Lassa entry inh, HCMV antiviral)
COc1cc(CNc2ccc3[nH]c(=O)[nH]c3c2)ccc1OCc1cccc(C)c1	Lassa entry inh inconclusive, HCMV antiviral -66
CCc1ccc(C(=O)N2CCN(c3ccc(NC(=O)c4ccco4)cc3)CC2)cc1	Lassa entry inh inconclusive, FMDV antiviral inconclusive
CN(Cc1nc2ccccc2c(=O)[nH]1)C(=O)c1cccc(S(=O)(=O)N2CCCCCC2)c1	FMDV antiviral inconclusive (no result: Lassa entry inh, Marburg entry inh)
CC(C)C(=O)Nc1ccc(N2CCN(C(=O)c3cccs3)CC2)cc1	none
CCCc1c(-c2ccccc2F)ncn1CCc1ccccc1OC	FMDV antiviral 32µM, HCMV antiviral -95 (no result: Lassa entry inh, Marburg entry inh)
COc1ccc(S(=O)(=O)N(C)CC(=O)N2CCCCC2)cc1Cl	none
O=C(NCc1ccc2c(c1)OCO2)c1nc(S(=O)(=O)Cc2ccccc2F)ncc1Cl	FMDV antiviral 22µM, HCMV antiviral -80 (no result: Lassa entry inh, Marburg entry inh)
CN1CCN(c2cc(-c3cc(O)c4ncccc4c3)ccn2)CC1	HCMV antiviral -89.2 (no result: Lassa entry inh, Marburg entry inh)
CCN1CCN(Cc2ccc(NC(=O)c3cc(NC(=O)N4CCNC4=O)cc(OC)c3)cc2C(F)(F)F)CC1	FMDV antiviral inconclusive, HCMV antiviral -68! (no result: Lassa entry inh, Marburg entry inh)
Cc1cc2c(c(=O)n1Cc1ccccc1)[C@H]1O[C@](c3ccsc3)(Cc3cc(C#N)ccc31)O2	none (no result: Lassa entry inh, FMDV antiviral, HCMV antiviral)
FC(F)(F)c1cccc(-c2cc(C3CCNCC3)[nH]n2)c1	Lassa entry inh inconclusive, Marburg entry inh inconclusive, HCMV antiviral -72
COc1ccc2[nH]cc(CCNC(=O)Cc3c(F)cccc3Cl)c2c1	none
O=C1/C(=C/c2ccccc2)C[C@@]2(O)[C@H]3Cc4ccc(O)c5c4[C@@]2(CCN3CC2CC2)C1O5 (stereo partly specified)	FMDV antiviral 10µM (no result: Lassa entry inh, Marburg entry inh, HCMV antiviral)
O=C(c1cccc(F)c1)N1CCC[C@@]2(CCN(C(c3ccccc3)c3ccccc3)C2)C1	none (no result: Lassa entry inh, Marburg entry inh, HCMV antiviral)
COc1cccc(/C=N/NC(=O)COc2cccc3cccnc23)c1O	Lassa entry inh inconclusive, Marburg entry inh inconclusive
COC(=O)c1c(NC(=O)c2ccccc2)sc(Cc2ccccc2)c1C	HCMV antiviral -62.4
CCN(CC)CCC(=O)Nc1ccc2c(c1)N(C(=O)CN(CC)CC)c1ccccc1CC2	Lassa entry inh inconclusive, Marburg entry inh 6.3µM

Screening data (PubChem BioAssay)
